Assay outcomes as filed in PubChem BioAssay.
This is a sample that favours compounds with a hit; in the whole collection about 3.6% have one here.
Nrf2 inh: Nrf2 qHTS screen for inhibitors; A549 ARE-Fluc reporter, luciferase luminescence, 18-24 h; Potency, µM (series often up to 46 µM), for the others: at the top dose activity change, negative = inhibition, actives largely listed as inhibitors; 360,000 tested, 2.1% active; further: on the % scale 0 is the no-effect control and ±100 the full control effect; nearly all actives have a fitted effect of over 60% in size
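Nrf2 function is reported as luminescence of an ARE-controlled luciferase in A549 cells. Compounds were tested at several concentrations, and a CellTiter-Fluor read on the same wells flagged cytotoxicity.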
Nrf2 ARE act: qHTS of Nrf2 Activators; 410,000 tested, 0.31% active; Potency, µM (titrated, usually from 46.1 µM), for the others: at the highest dose activation, actives largely listed as activators; AREc32 ARE-luciferase reporter (MCF7-derived line), luminescence, 24 h; further: % of control where 0% means no effect; nearly all actives have a fitted effect of over 65% in size
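Each well held 1000 AREc32 cells, which were incubated with compound for 24 hr at 37 deg C after overnight attachment, and ARE reporter activity was quantified by firefly luciferase luminescence.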
A549 tox: Nrf2 qHTS screen for inhibitors: counterscreen for cytotoxicity; 390,000 tested, 0.16% active; Potency, µM (highest dose often 46 µM), for inactives: top-dose activity change, negative = cytotoxicity, hits mostly inhibitors; AID 504648, 2011; A549 ARE-Fluc cells, CellTiter-Fluor viability, 18-24 h; further: on the % scale 0 is the no-effect control and ±100 the full control effect
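A549 ARE-Fluc cells in 5% FBS OPTI-MEM, 5000 cells/well, rested 2 h then exposed to compounds in concentration-response for 18-24 h at 37 °C. Viability by CellTiter-Fluor fluorescence (Ex 405/Em 525) after 30 min; luciferase luminescence (BugLite, 15 min, RT) read afterwards.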
TGFb SMAD3 inh: qHTS for Inhibitors of TGF-b | HepG2 CAGA-GFP TGF-b/SMAD3 reporter, GFP fluorescence, 18 h; TGF-beta stimulated, 500 pg/mL final | Potency, µM (highest dose often 46.1 µM), without a hit: top-dose activity, negative = inhibition, hits mostly inhibitors | 410,000 tested, 1.2% active | AID 588855, 2011; further: on the % scale 0 is the no-effect control and ±100 the full control effect; nearly all actives have a fitted effect of over 65% in size
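Smad-responsive CAGA-GFP expression was quantified in HEPG2 cells exposed to compounds and 500 pg/mL final TGF-beta for 18 h at 37 degrees C; unstimulated wells defined full inhibition.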
HepG2 viability: qHTS for Inhibitors of TGF-b: Cytotox Counterscreen | HepG2 CAGA-GFP viability, ATP luminescence, 18 h | 410,000 tested, 0.76% active | Potency, µM (doses to about 46.1 µM), for the others: at the highest dose activity change, negative = cytotoxicity, hits mostly cytotoxic
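HepG2 CAGA-GFP cells (1000/well, DMEM with 1% FBS) received compound, then TGF-beta at 500 pg/mL final, and were incubated 18 hours at 37 degrees C. Viability was read by CellTiter-Glo luminescence. Media-only wells were set as complete cell-killing and DMSO as no toxicity.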
An asterisk follows results filed as active; ? = inconclusive; / = no result shown; ! = not confirmed by another sample; [ ] = another dose, or the depositor's remark. The call rests on the fitted dose curve; in most records, active means well fitted curve in the direction sought with a large enough effect; inconclusive means small, poorly fitted or top-dose-only effect, or another doubt; inactive means no such curve, though single readings can be large; an effect the other way counts as inactive or inconclusive. Potency means the concentration at half of the fitted maximal effect.

SMILES	Nrf2 inh	Nrf2 ARE act	A549 tox	TGFb SMAD3 inh	HepG2 viability
CC(C)CC(=O)NC(Nc1ccc([N+](=O)[O-])cc1)C(Cl)(Cl)Cl (stereo unspecified)	?	2.8%	?	15.8µM*	-48.3%
Cc1nn(C)c(C)c1Nc1ccc(N2C(=O)C3CC=CCC3C2=O)cc1[N+](=O)[O-] (stereo unspecified)	20.6µM*	4.8%	-17.4%	0.0%	6.0%
O=c1c(Sc2ccccc2)c(C(F)(F)F)[nH]n1-c1ccccc1	20.6µM*	-0.3%	?	?	-51.0%
COc1ccc(CNC(=S)NC2CCCC2)cc1	42.8%	-0.6%[9.22 µM]	14.2%	?	-32.2%
CCOC(=O)C1=C(C)Nc2sc(C(=O)c3ccc(F)cc3)c(N)c2C1c1ccc(C(=O)OC)cc1 (stereo unspecified)	?	3.3%	?	0.9%	9.6%
CCOc1ccc2nc(NCCNC(=O)Nc3cccc(C)c3)c(C#N)cc2c1	?	2.4%	-1.8%	-37.6%	-21.4%
COc1ccc(Nc2nc(N)c(C(=O)c3ccc(OC)cc3)s2)cc1	?	0.3%	2.4%	12.6µM*	-153.4%
FC(F)(F)c1cc(CCN2C(=S)NC[C@@H]2CC2CCCCC2)cc(C(F)(F)F)c1	?	-0.7%	-3.6%	14.1µM*	-29.8%
CC(C)(C)OC(=O)NCCCCCNC(=O)c1[nH]cnc1C(=O)NC1CCN(C(=O)OC(C)(C)C)CC1	20.6µM*	5.0%	-12.1%	-0.4%	-16.7%
CC1CCCN(CCCNS(=O)(=O)c2cc(Br)cc3c2N(C(=O)C2CC2)CC3)C1 (stereo unspecified)	?	-0.7%	-9.7%	0.1%	-44.7%
Cn1c(=O)c2cn(Cc3ccc(Cl)cc3)cc2n(C)c1=O	11.6µM*	0.0%	15.5%	?	-3.3%
Oc1ccc(-c2nc3ncccn3c2Nc2ccc3c(c2)OCCO3)cc1	/	2.2%	?	13.8%	19.6%
CCC1CCCCN1S(=O)(=O)c1ccc(C(=O)Nc2nnc(C3=COCCO3)o2)cc1 (stereo unspecified)	?	-0.8%	?	-21.2%	-28.4%
COC(=O)c1sc(NC(=O)CSc2n[nH]c(N)n2)c(C(=O)OC)c1C	-29.9%	-0.4%	8.4%	-5.4%	-21.8%
O=C(NNc1nc2ccccc2s1)c1ccc(F)cc1	8.6%	0.2%	-4.3%	-11.0%	-58.1%
COc1cc(OC)cc(-c2cc3ncccc3cn2)c1	?	?	-5.7%	-8.9%	-28.6%
CN(C)CCNc1oc(COc2ccc(-c3ccccc3)cc2)nc1C#N	3.6%	7.0%	10.0%	?	11.2µM*
COc1cc(-c2nc3nc(C)cc(C)n3c2Nc2ccc(Cl)cc2)ccc1O	?	3.4%	1.8%	12.6µM*	-40.3%
O=C(CN1CCC(C(=O)c2ccc(F)cc2)CC1)Nc1ccccc1	-21.9%	-0.1%	-5.9%	?	-25.1%
Cn1cccc1/C=N/NC(=O)Cc1cccc2ccccc12	18.4µM*	0.0%	-2.0%	-12.8%	5.5%
O=C(CNc1cccc2ccccc12)N/N=C/C=C/c1ccco1	13.2%	?	13.3%	-27.5%	-3.2%
COC(=O)C1=C(C(=O)OC)[C@@H]2N(Cc3ccccc3)c3ccccc3[C@@]23C[C@@H](C(=O)OC)N(C(=O)c2cc(C)oc2C)C3=N1	23.1µM*	-1.6%	-15.7%	1.1%	-43.4%
Cc1cccc(Cn2c(Cc3ccccc3)nc3ccccc32)c1	?	4.0%	-4.7%	-11.3%	-85.3%
O=C(/C=C/c1ccco1)NCC(=O)N/N=C/c1ccccc1[N+](=O)[O-]	0.9%	11.2µM*	?	?	2.0%
COc1ccc(C2NC(=S)NC3=C2CCCC3=C2SCCS2)cc1 (stereo unspecified)	?	3.16µM*	-21.2%	-23.6%	-50.7%
SMILES	Nrf2 inh	Nrf2 ARE act	A549 tox	TGFb SMAD3 inh	HepG2 viability
COc1ccc2cc(C#N)c(SCC(=O)NNC(=O)Cc3ccccc3)nc2c1	?	0.7%	-1.0%	-5.2%	-29.8%
CCC(C)[C@H]1COCCS(=O)(=O)N1Cc1ccc(Cl)cc1Cl (stereo partly specified)	-8.4%	-0.2%	-0.5%	10µM*!	-31.7%
CC(C)C(N)c1csc(Nc2cc(Oc3ccccc3)ncn2)n1 (stereo unspecified)	/	4.6%	/	-16.1%	-15.5%
COc1ccc(-n2nc([N+](=O)[O-])c(=NCCc3ccc(OC)c(OC)c3)n2O)cc1	?	3.4%	-18.7%	-31.2%	15.8µM*
Cc1ccc(CNC(=S)NC2CCC(C(C)(C)C)CC2)cc1 (stereo unspecified)	20.6µM*	-1.8%	-22.9%	?	-23.7%
Cc1ccc(S(=O)(=O)NCCc2csc(-c3ccc(Cl)cc3)n2)cc1	/	0.8%	-1.3%	11.2µM*	-36.4%
Cc1ccc(S(=O)(=O)N2C[C@H]3n4c(=O)ccc(=O)n4C[C@H](OC(=O)Nc4cccs4)[C@@]3(O)C2)cc1	/	0.3%	/	-24.3%	-6.8%
COc1ccccc1NC(=O)CN1C(=O)C(c2ccc(F)cc2)=NC12CCCCC2	16.4µM*	3.6%	-6.3%	/	-30.1%
Cc1cccc(COCC(Cc2ccccc2)N2CCN(C(=O)c3cccc(Cl)c3)CCC2=O)c1 (stereo unspecified)	20.6µM*	5.4%	?	?	-28.5%
CCOC(=O)C1CCCN(C(=O)c2cc(-c3ccc(F)cc3)nc3ccccc23)C1 (stereo unspecified)	-8.2%	3.4%	0.1%	-20.1%	-13.9%
COc1ccccc1N1CCN(C(=O)CSc2ncnc3scc(-c4ccccc4)c23)CC1	18.4µM*	1.9%	-3.4%	-26.1%	-25.8%
COc1ccc(C(=O)CCC(=O)Nc2cc(Cl)c(O)c(Cl)c2)cc1	-3.6%	11.7%	-1.8%	-5.0%	-1.1%
COCCNC(=O)C(c1ccc(C)cc1)N(C(=O)CCC(=O)Nc1ccccn1)c1ccc(F)cc1 (stereo unspecified)	-5.6%	-0.6%	-0.4%	-4.4%	-12.1%
O=c1c2c(C(F)(F)F)cc(C(F)(F)F)nc2[nH]n1-c1ccccc1	-9.8%	-1.1%	-13.0%	?	-32.7%
COc1ccc(-c2csc(-c3cccs3)n2)c(OC)c1	?	24.1%	10.9%	-7.7%	-14.8%
Cn1c(N)c(C(=O)COC(=O)c2cc(C(F)(F)F)nc3ccccc23)c(=O)n(Cc2ccccc2)c1=O	20.6µM*	-0.8%	13.4%	-9.0%	-0.3%
C[C@@H]1CN([C@H](C)CO)S(=O)(=O)c2ccc(C#CC3CCCC3)cc2O[C@H]1CN(C)C(=O)Cc1ccccc1	/	-5.4%	/	?	15.8µM*
C(C#CCCCCCCCCC[n+]1ccccc1)#CCCCCCCCCC[n+]1ccccc1	11.6µM*	-1.8%	?	11.2µM*	-163.0%
CCN(CC(O)c1cccc(O)c1)C(=O)C12CC3CC(CC(C3)C1)C2 (stereo unspecified)	0.0%	3.2%	-19.8%	-26.8%	-33.9%
N#C/C(=N\Nc1ccc(S(=O)(=O)N2CCCCCC2)cc1)C(N)=S	?	11.7%	?	?	-31.7%
